This passage reports AC50 and outcome results from PubChem BioAssay (EPA / NIEHS).

A short description of experiment [1]: CCTE_Shafer_MEA_dev_inter_network_spike_interval_mean: CCTE's Neural Network Formation Assay for Mean Inter-network Spike Interval, Shafer Lab (AID 2284047).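 On AC50: potency for a decrease in mean inter-network spike interval below DMSO.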 Summed up:
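Compound was given at plating to primary rat cortical neurons and renewed with full medium changes on DIV 5 and 9. Extracellular activity was recorded on days 5, 7, 9, 12; AUC values were fitted for loss relative to DMSO control.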

A short description of experiment [2]: CCTE_Shafer_MEA_dev_network_spike_number: CCTE's Neural Network Formation Assay for Number of Network Spikes, Shafer Lab (AID 2284048).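 Further: synchronized bursts across electrodes counted on days 5 7 9 12 and integrated as AUC.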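 On AC50: fit as a loss of signal meaning fewer network spikes than DMSO.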 Summed up:
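Extracellular recordings from 16-electrode wells track network formation in rat cortical cultures under continuous treatment from plating. The endpoint is network spike number, expressed as AUC across DIV 5–12 relative to DMSO vehicle.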

A short description of experiment [3]: CCTE_Shafer_MEA_dev_network_spike_peak: CCTE's Neural Network Formation Assay for Mean Number of Electrodes in Network Spike, Shafer Lab (AID 2284049).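 On AC50: fitted for loss of signal meaning fewer electrodes in network spikes than DMSO.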 Summed up: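 Continuous 12-day exposure of rat cortical cultures, starting at plating, on MEA plates. Endpoint: electrodes participating in network-spike peaks, AUC across DIV 5–12, DMSO as negative control.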

Experiment [4] can be described thus: CCTE_Shafer_MEA_dev_spike_duration_mean: CCTE's Neural Network Formation Assay for Mean Spike Duration, Shafer Lab (AID 2284051).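 Further: mean network spike duration pooled as area under curve over DIV 5 to 12 recordings.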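 On AC50: potency for a decrease in mean network spike duration versus DMSO.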 Summed up: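 With DMSO as baseline, loss of mean network spike duration was scored from extracellular recordings of rat cortical neurons on MEA plates. Exposure spanned plating to DIV 12; the four recording days were collapsed into one AUC value.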

A short description of experiment [5]: CCTE_Shafer_MEA_dev_network_spike_duration_std: CCTE's Neural Network Formation Assay for Standard Deviation of Network Spike Duration, Shafer Lab (AID 2284052).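 Further: area under curve of spike duration SD across recording days 5 to 12; hits are decreases in network spike duration SD versus DMSO vehicle.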 Summed up:
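Developing networks of rat cortical neurons were exposed over twelve days in vitro on 48-well MEA plates. Trapezoidal AUC of recordings (DIV 5–12) was analysed for signal loss relative to DMSO vehicle.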

A short description of experiment [6]: CCTE_Shafer_MEA_dev_per_network_spike_spike_number_mean: CCTE's Neural Network Formation Assay for Mean Number of Spikes in a Network Spike, Shafer Lab (AID 2284053). Summed up:
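First, rat cortical cells (1.5 x 10^5/well) were seeded onto MEA wells; second, dosing began at plating and was refreshed on DIV 5 and 9; finally, network-spike spike counts across DIV 5–12 were summarized as AUC.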

Experiment [7] in a line: CCTE_Shafer_MEA_dev_per_network_spike_spike_percent: CCTE's Neural Network Formation Assay for Percent of Spikes in a Network Spike, Shafer Lab (AID 2284054). Summed up:
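Developing networks of rat cortical neurons are dosed at day 0 and recorded extracellularly four times up to day 12. The endpoint is the area under the curve of percent spikes in network spikes, fitted in the negative direction relative to DMSO.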

Experiment [8] in a line: UKN5_HCS_SBAD2_cell_viability: Viability Assessment in the University of Konstanz (UKN) Leist Lab Neurite Outgrowth Assay in human iPSC-derived immature Dorsal Root Ganglia Neurons (UKN5) (AID 2284056). Summed up: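 iPSC-derived immature peripheral neurons (SBAD2) seeded on Matrigel with CHIR99021, SU5402 and DAPT, dosed 1 h later for 24 h. Viability from Hoechst H-33342 and calcein-AM live staining, high-content imaging; bidirectional fit versus DMSO.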

The test system of another experiment is DIO2 (gene 1734). As to the kind of experiment: CCTE_GLTED_hDIO2: CCTE's human Deiodinase 2 (DIO2) Inhibition Assay, Great Lakes Toxicology and Ecology Division (GLTED) Lab (AID 2284050; active means hit-call score of the fitted dose curve at least 0.9, where 1 is the maximum). Summed up: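 Iodide released by human deiodinase 2 over 3 h with test chemical, measured spectrophotometrically via Sandell-Kolthoff cerium/arsenic reaction. Run n=3; inhibition referenced to DMSO.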

The subject of a further experiment is DIO3 (gene 1735). Nature of the experiment: CCTE_GLTED_hDIO3: CCTE's human Deiodinase 3 (DIO3) Inhibition Assay, Great Lakes Toxicology and Ecology Division (GLTED) Lab (AID 2284055; active means hit-call score of the fitted dose curve at least 0.9, where 1 is the maximum;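 on AC50: potency is for inhibition seen as loss of released iodide signal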). Here is the method:
CCTE_GLTED_hDIO3 is a cell-free, single-readout assay designed to test the inhibitory activity of chemicals toward human iodothyronine Deiodinase type 3 (DIO3) enzyme. Enzyme is incubated in presence of test chemical for 3 hours during which uninhibited enzyme liberates free iodide from substrate. Free iodide is measured in a second step using the Sandell-Kolthoff method.CCTE_GLTED_hDIO3 is the assay component measured from the CCTE_GLTED_hDIO3 assay. It is designed to make measurements of enzyme activity, a form of enzyme reporter, as detected with absorbance signals by spectrophotometry.Data from the assay component CCTE_GLTED_hDIO3 was analyzed into 1 assay endpoint. This assay endpoint, CCTE_GLTED_hDIO3, was analyzed in the positive analysis fitting direction relative to DMSO as the negative control and baseline of activity. Using a type of enzyme reporter, loss-of-signal activity can be used to understand changes in the enzymatic activity as they relate to the gene DIO3. Furthermore, this assay endpoint can be referred to as a primary readout, because the performed assay has only produced 1 assay endpoint. To generalize the intended target to other relatable targets, this assay endpoint is annotated to the 'deiodinase' intended target family, where the subfamily is 'deiodinase Type 3'.
[…] assay, developed at Great Lakes Toxicology and Ecology Division (GLTED) within the EPA's Center for Computational Toxicology and Exposure (CCTE), is designed to test the chemicals' ability to inhibit DIO3. Assay uses human deiodinase type 3 (DIO3) enzyme produced with adenovirus expression system. Assay is based on iodide release measured by the Sandell-Kolthoff method and is run in 96-well plate format with assay plates run in triplicate (n=3). The method used for the deiodinase assay was largely based on Renko et al. (2012, 2015). These works describe the utilization of the SK reaction to measure deiodinase-liberated iodide in a 96-well-plate format. The SK reaction is based on the reduction of the yellow-colored cerium IV to the non-colored cerium III by arsenic, with the rate of this reaction increased in the presence of iodide in a concentration-dependent manner (Sandell and Kolthoff, 1937). Iodinated test chemicals can interfere as competitive inhibitors, or if the stock chemical has contaminating free-iodide present. Other chemicals, e.g.: nitrite, iron, and thiocyanate can interfere with the Sandell-Kolthoff reaction (see Sandell and Kolthoff, 1937).

Where “and” joins values, the source holds several entries; their conditions need not be identical. Equal values may be shown once. Where a structure was tested more than once in an assay, its records may differ in their call. Calls of active or inactive are those of the source. How the source made its calls, unless noted: active means hit-call score of the fitted dose curve at least 0.9, where 1 is the maximum; inactive means score below 0.9.

As to `CCC[CH2][Sn]([Cl])([CH2]CCC)[CH2]CCC`, the AC50 in experiment [1] was 0.0769 µM (active); in experiment [2] it was 0.0565 µM (active); in experiment [3], 0.0754 µM (active); in experiment [4], 0.0303 µM (active); in experiment [5] it was 0.0138 µM (active); in [6], 0.0632 µM (active). The figures for the AC50 in [7] and in experiment [8] were 77.7 nM (active) and 0.306 µM (active), respectively.
With `O=P(OCCCl)(OCCCl)OCCCl`, the call in experiment [1], in experiment [2], in experiment [3], in experiment [4], in experiment [5] and in experiment [6] was inactive. Further, in experiment [7], the result was inactive.
For `CC(C)COC(=O)c1ccccc1C(=O)OCC(C)C`, the molecule was called inactive in experiment [1], in experiment [2] and in experiment [5]. In addition, the AC50 in experiment [3] is 15.9 µM (active); in experiment [4] it was 13.7 µM (active); in [6] it was 13.6 µM (active); in experiment [7], 23100 nM (active).
On to `Clc1ccc(C(c2ccc(Cl)cc2)C(Cl)Cl)cc1`, for which, in [1], the molecule was called inactive. For the same molecule, the AC50 in experiment [2] is 1.98 µM (active); in [3], 4.03 µM (active); in experiment [4], 3.39 µM (active); in experiment [5], 3.21 µM (active); in experiment [6], 4.95 µM (active); in experiment [7], 3970 nM (active).
For `CCCCCCCCn1sccc1=O`, the AC50 in the experiment with DIO2 (gene 1734) was 8.47 µM (active); with DIO3 (gene 1735), 17.5 µM (active).
Consider `Nc1cc(Cl)cc(C(=O)O)c1Cl`, for which the call in experiment [1], in experiment [2], in experiment [3], in experiment [4], in experiment [5] and in experiment [6] was inactive. In addition, the result in experiment [7] was inactive.
Take `[Cl-].[Cl-].[Hg+2]`: the result in experiment [1] was inactive. Also, the AC50 in experiment [2] is 0.444 µM (active); in experiment [3], 0.641 µM (active); in experiment [4] it was 0.64 µM (active); in experiment [5], 0.382 µM (active); in experiment [6], 0.894 µM (active); in experiment [7] it was 423 nM (active).
`OCCOCCO`: the AC50 in experiment [1] is 24.5 µM (active). The molecule was classed as inactive in experiment [2], in experiment [3], in experiment [4], in experiment [5], in experiment [6] and in experiment [7].
Regarding `CNC(=O)Oc1cccc2c1OC(C)(C)C2`, the result in experiment [1], in experiment [2], in experiment [5], in experiment [6] and in experiment [7] was inactive. Moreover, the AC50 was 10 µM (active) and 49.6 µM (active) in experiment [3]; 10 µM (active) and 49.6 µM (active) in [4]; 49.6 µM (active) in experiment [6].
For the molecule `CCCCOC(=O)c1ccccc1C(=O)OCc1ccccc1`, the result in experiment [1], in [2], in experiment [5], in [6] and in experiment [7] was inactive. Further, the AC50 in experiment [3] was 15.2 µM (active); in experiment [4] it was 13.6 µM (active).
For the molecule `CCNS(=O)(=O)C(F)(F)C(F)(F)C(F)(F)C(F)(F)C(F)(F)C(F)(F)C(F)(F)C(F)(F)F`, the molecule was called inactive (in experiment [1]; in [2]; in experiment [5]; in the experiment on DIO3 (gene 1735)). Besides, the AC50 in [2] was 2.98 µM (active); in [3], 5.46 µM (active) and 1.92 µM (active); with DIO2 (gene 1734) it was 100 µM (active); in experiment [4] it was 15 µM (active) and 4.81 µM (active); in [6], 4.54 µM (active) and 2.66 µM (active); in experiment [7], 6.71 µM (active) and 4.93 µM (active).
